HCMV antiviral: blocks human cytomegalovirus replication | activity change, negative = inhibition, % at 57.5 µM | hit rate 4.5% among 410,000 | HFF cells, HCMV-luciferase reporter, 72 h; stronger effect = lower value; in the data active = activity change below about -60%; inconclusive = no clear call, values can overlap the other calls; inactive = above about -39%; note: % is set by controls: 0 for no effect and ±100 for the full control effect
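Steps: HFFs plated, 16 h 37C; compounds added; HCMV-luciferase added to MOI 1 PFU/cell; 72 h 37C; OneGlo reagent, 5 min room temperature; luminescence read, normalized to controls.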
Pf growth 96h: inhibits malaria parasite growth, 96 h. P. falciparum luciferase reporter growth, 96 h. Potency, µM (top dose mostly 28.7 µM), inactives show at the top dose activity change, negative = inhibition, hits mostly inhibitors. hit rate 6.9% among 320,000; note: potency is the fitted concentration of half-maximal effect; % is set by controls: 0 for no effect and ±100 for the full control effect
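Two-generation exposure (96 h) targets delayed-death phenotype. Reporter parasites carrying integrated firefly luciferase, in red cells at 2% hematocrit and 0.05% parasitemia final, kept at 37 C, 5% CO2; luminescence loss indicates inhibition.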
Pf growth 48h: P. falciparum growth inhibition at 48 hours (one generation); P. falciparum luciferase growth in erythrocytes, 48 h; Potency, µM (series often up to 28.7 µM), inactives show top-dose activity change, negative = inhibition, usual class: inhibitors; hit rate 5.9% among 310,000; note: potency is the fitted concentration of half-maximal effect; % is set by controls: 0 for no effect and ±100 for the full control effect
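Firefly luciferase activity from engineered P. falciparum reports growth; inhibitors lower the luminescent signal. Cultures contained 2% hematocrit erythrocytes at 0.1% final parasitemia.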
CHX counter: counter-screen for Shiga toxin inhibitors: cycloheximide protein synthesis inhibition. cell reporter, cycloheximide protein synthesis inhibition counterscreen. max response, %. hit rate 12% among 300,000. AID 2314; in the data active = max response mostly above about 13%, no sharp cut-off; inactive = mostly below about 14%; note: read at 38.3 µM for the half of the compounds with a filed dose; 0% is about no effect
Shiga inhibitor: Shiga toxin inhibition. Vero cells, Shiga toxin protein synthesis inhibition reporter. inhibition, % at 38.7 µM. hit rate 9.2% among 290,000; in the data active = inhibition mostly above about 28%, no sharp cut-off; inactive = mostly below about 43%; note: 0% is about no effect
The depositor's hits bear a star; ? = inconclusive; / = no result given; + = active, no number; [ ] = another dose, or the depositor's remark. Shown are actives, neighbours in structure and some others; about 20% of the full set was active somewhere. Unless noted, calls come from the whole dose curve; as a rule, active = well fitted inhibition curve with a large enough effect; inconclusive = small, poorly fitted or top-dose-only effect, or another doubt; inactive = no such curve, though single readings can be large or run the other way.

SMILES | HCMV antiviral | Pf growth 96h | Pf growth 48h | CHX counter | Shiga inhibitor
CCc1ccc(-c2nc(SCC(=O)NCC3CCCO3)c(-c3ccc(C)cc3)[nH]2)cc1 (stereo not given) | -4.5 | / | / | / | /
O=C(NCc1ccccc1)C1CCC(CNc2c(N3CCCCC3)c(=O)c2=O)CC1 (stereo not given) | 100.9 | 11.7µM* | 2.3% | -3.8 | -17.8
COc1ccc(NC(=O)NCc2ccco2)c(OC)c1 | -35.2 | 7.8% | 31.5% | -1.3 | 3.8
O=C(Nc1cccc(NC(=O)c2ccc(-c3ccc(Br)cc3)o2)c1)c1ccccc1 | -39.9 | 43.1% | / | -9.4 | -10.8
O=C(/C=C/c1ccc(F)cc1)NC(=S)Nc1ccccc1 | -7.6 | 13.7% | 22.0% | 12.6 | 34.1*
Cc1ccc(-c2nc(-c3ccccn3)no2)cc1[N+](=O)[O-] | 48.3 | 273.4% | 91.7% | 37.0* | 54.7*
CS(=O)(=O)c1ccccc1C(=O)Nc1ccc(-c2nc3ccccc3o2)cc1 | 22.5 | ? | -2.7% | 31.5* | 65.0*
Cc1cccc(CNC(=O)CCCN2C(=O)COc3ccc(C)cc32)c1 | -20.4 | / | / | / | /
c1ccc2c(c1)ncn2CCN1CCCCC1 | 14.7 | ? | 18.5% | -0.9 | -1.5
CCCC(=O)n1nc(-c2ccc(Cl)cc2)nc1SC | 23.6 | / | 78.0% | 23.0* | 66.7*
Cc1cccc(NC(=O)c2cc(-c3ccc(C)s3)nc3ccccc23)n1 | -23.0 | 36.2% | 10.4µM* | 6.5 | 53.0
Cc1ccc(CN2CC(C(=O)N3CCN(S(=O)(=O)c4c(F)cccc4F)CC3)CC2=O)cc1 (stereo not given) | -15.9 | ? | ? | / | /
Cc1c(Cl)c([N+](=O)[O-])nn1CCCC(=O)Nc1ccc(Cl)cc1Cl | 22.7 | 11.7µM* | 35.4% | 0.8 | -2.2
N#Cc1nc(-c2ccc(F)cc2)oc1NCCN1CCOCC1 | 21.2 | 55.1% | 18.9% | 1.7 | 17.3
Cc1cccc(CNC(=O)CN2C(=O)C3CCCCN3c3ccc(C(=O)N4CCCC4)cc32)c1 (stereo not given) | -0.5 | / | / | / | /
Cc1nc2ccc(S(=O)(=O)NC(C(=O)N3CCN(c4cccc(Cl)c4)CC3)C(C)C)cc2s1 (stereo not given) | -21.2 | / | / | / | /
O=C(O)c1cc(N/N=C/c2ccc3c(c2)OCCO3)ccc1Cl | 162.8 | 480.9% | 277.0% | 109.2* | 116.0*
CN(Cc1ccco1)C(=O)CN1C(=O)NC(c2ccccc2)(c2ccccc2)C1=O | -25.8 | ? | ? | / | /
CCCc1nc2ccc(NC(=O)CC(C)(C)C)cn2n1 | 49.5 | / | / | / | /
Cc1ccc(-n2cc(CN3CCN(C(=O)c4ncn[nH]4)CC3)c(-c3ccc(F)cc3)n2)cc1 | 16.8 | 14.7µM* | 11.7µM* | 16.7* | 40.5
Cc1ccc(C)c(NC(=O)c2ccc(=O)n(Cc3ccc(F)cc3)c2)c1 | -5.4 | / | / | / | /
CCc1nc2ccc(C(=O)NCc3cccs3)cn2c1N(CC)CCOC | -4.1 | / | / | / | /
O=c1[nH]c(=S)[nH]c2c1[C@H](CCc1cccc(Cl)c1)O[C@H](C1CCCC1)C2 | -39.3 | / | / | / | /
Cc1cc(C(=O)Nc2ccc(Cl)cc2)c(C)n1-c1ccccc1 | -93.3* | -50.6% | ? | 6.3 | 7.4
Cc1cc2nc(/N=C(\N)NC(=O)N3c4ccccc4Sc4ccccc43)nc(C)c2cc1C | -31.3 | ? | 8.28µM* | -3.1 | -2.5
SMILES | HCMV antiviral | Pf growth 96h | Pf growth 48h | CHX counter | Shiga inhibitor
COc1ccc2ccc3c(c2c1)N=C[C@]1(O3)N(C)c2ccccc2C1(C)C | ? | 6.57µM* | ? | -1.3 | 39.7
Cc1ccc2nc(NC(=O)C3CCN(c4ncnc5sc(C)c(C)c45)CC3)sc2c1 | / | ? | -5.0% | 18.2* | 20.6
Cc1[nH]c2ccccc2c1C(=O)C(=O)NCc1ccco1 | -6.1 | 11.7µM* | 3.3% | 1.8 | -7.1
COc1cccc(/C=C/C(=O)Nc2ccccc2N2CCOCC2)c1 | -22.4 | -16.8% | 60.2% | 29.4* | 43.9
COc1cn(-c2ccccc2)nc1C(=O)Nc1ccc(C)cc1 | 37.2 | -19.4% | ? | 36.0* | 55.7*
CC(Sc1nnc(-c2cccs2)n1-c1ccccc1)C(=O)NCc1ccc2c(c1)OCO2 (stereo not given) | -26.9 | 10.4µM* | / | -1.5 | -12.2
CN(CCN1CCc2ccccc2C1)Cc1nc(Cc2ccccc2F)no1 | 17.3 | 10.4µM* | ? | 2.2 | -6.9
CC[n+]1c(/C=C/Nc2ccccc2)oc2ccccc21 | ? | ? | ? | -4.6 | -11.8
c1ccc(-c2nnc(-c3ccncc3)nc2-c2ccccc2)cc1 | -25.3 | 6.9% | ? | 7.1 | -5.1
O=C(Nc1ccccc1)c1cc2ccccc2o1 | 100.2 | 159.4% | 307.6% | 26.1 | 45.2*
O=[N+]([O-])c1cc(-c2nc(-c3cccnc3)no2)ccc1NCc1ccccc1 | 6.2 | / | / | / | /
CC1CCN(c2csc3ccc(F)cc3c2=O)CC1 | 5.1 | / | / | / | /
Cc1ccc(N/C=C2/Sc3ccccc3NC2=O)cc1 | -0.7 | 296.1% | 172.3% | 45.2* | 70.2*
Cc1nc2ccc(S(=O)(=O)CCC(=O)NCc3ccc(Cl)cc3)cc2s1 | -7.1 | / | / | / | /
CCCN1C(=O)c2ccccc2NC1c1ccc(Cl)c(Cl)c1 (stereo not given) | -14.3 | 9.28µM* | ? | -4.9 | -5.7
CCC(C)NC(=O)c1ccc2c(c1)N=C(C)c1cc(C)ccc1S2 (stereo not given) | -71.5* | / | / | / | /
Oc1ccccc1N=Nc1ccccc1O | -99.4* | 67.9% | 2.62µM* | 93.7* | 193.9*
COc1ccccc1-c1noc2c1C(=O)N(Cc1cn(C3CCCC3)nn1)CC2 | 24.3 | / | / | / | /
CCc1ccc(C(=O)N2CCN(c3ccc(NC(=O)c4ccco4)cc3)CC2)cc1 | 13.1 | 25.1% | 32.3% | -0.8 | -2.9
O=C(CN(C(=O)c1csnn1)c1ccc2c(c1)OCCO2)NCc1ccc(F)cc1 | 2.8 | -13.2% | 49.5% | 1.0 | 39.6
O=C(Nc1cccc2ccccc12)c1ccc(Br)o1 | -2.1 | 14.7µM* | 16.2% | 7.7 | 24.6
CCOc1ccccc1CNC(=O)c1cc2c(=O)n(Cc3cccnc3)ccc2nc1C | -24.2 | / | / | / | /
O=C(c1ccco1)N1CCc2ccccc21 | -15.0 | -0.1% | 180.0% | 34.7* | 66.3*
COc1ccccc1-c1nnc(SC(C)C(=O)NCC2CCCO2)n1C (stereo not given) | 31.2 | / | / | / | /
COc1ccc(CNC(=O)Cn2c(=O)nc(-c3ccccc3)c3ccccc32)cc1OC | 2.9 | / | / | / | /
SMILES | HCMV antiviral | Pf growth 96h | Pf growth 48h | CHX counter | Shiga inhibitor
C/[N+]([O-])=C/c1c(OCc2ccccc2)ccc2ccccc12 | / | 14.0% | -6.7%[0.00184 µM] | 3.9 | 32.0
Cc1nn2cc(-c3cccc(Cl)c3)cnc2c1Br | 5.1 | 93.6% | 44.1% | 14.3 | 56.2*
O=C(O)c1ccc2c(c1)C(=O)N(CCc1ccc(O)cc1)C2=O | / | -6.9% | 3.1% | 5.3 | -2.2
Cc1csc(/N=C/c2ccc([N+](=O)[O-])cc2)n1 | 22.5 | 19.0% | 1.5% | -2.2 | -1.2
Cc1ccc2nc(Cl)c(/C=N/NC(=O)[C@H]3C[C@@H]3c3ccccc3)cc2c1 | 17.8 | 2.08µM* | ? | 8.6 | 18.5
O=C(c1ccc(-c2ccccc2)c(F)c1)C1CCCN(CCCn2cccn2)C1 (stereo not given) | -3.4 | ? | ? | 8.7 | 14.3
Cc1ccc(-n2ncc(C(=O)N3CCN(c4ccccc4F)CC3)c2C2CCN(C(=O)OC(C)(C)C)CC2)cc1C | + | / | / | / | /

Bioassay records as filed in PubChem BioAssay.
